Source: PubChem BioAssay (NCATS)
A number with no mark means an inactive call. Inconclusive results are not listed. The source made the active and inactive calls. The call rests on the fitted dose curve; in most records, active means well fitted curve in the direction sought with a large enough effect; inconclusive means small, poorly fitted or top-dose-only effect, or another doubt; inactive means no such curve, though single readings can be large; an effect the other way counts as inactive or inconclusive.

Test system: not listed separately
Test: qHTS for Inhibitors of Cell Surface uPA Generation: Validation Assay (AID 493164);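 further: RAW 264.7 macrophage cells exposed to compound for 18 h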
Details: mouse cells, plasminogen activation; series mostly up to 38.3 µM; activity change: at the top concentration
Summary of the method: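 ATP-Lite luminescence read-out: ATP remains high when uPA activity-dependent LF translocation into the cytoplasm is blocked. RAW 264.7 cells, 18 h compound exposure at 37 C; 7-point titration, 2.45 nM to 38.3 uM final.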
Further: 0% is about no effect.

| Compound | activity change | outcome |
| --- | --- | --- |
| CSc1ccc2c(c1)N(CCC1CCCCN1C)c1ccccc1S2 (centres undefined) | -1% | – |
| CC(CN(C)C)CN1c2ccccc2CCc2ccccc21 (centres undefined) | -1.27% | – |
| CN(C)CCCN1c2ccccc2CCc2ccccc21 | 0.271% | – |
| Cc1cc(N)c2ccccc2[n+]1CCCCCCCCCC[n+]1c(C)cc(N)c2ccccc21 | 2.28% | – |
| CNCC(O)c1ccc(O)c(O)c1 (centres undefined) | 1.01% | – |
| CC(C(O)c1ccc(O)cc1)N1CCC(Cc2ccccc2)CC1 (centres undefined) | -0.366% | – |
| CCN(CC)CCCC(C)Nc1c2ccc(Cl)cc2nc2ccc(OC)cc12 (centres undefined) | 2.39% | – |
| COC(=O)C1=C(C)NC(C)=C(C(=O)OC)C1c1ccccc1[N+](=O)[O-] | 0.988% | – |
| CN(C)CCC=C1c2ccccc2CCc2ccccc21 | 0.118% | – |
| CC(C)(C)[C@]1(O)CCN2C[C@H]3c4ccccc4CCc4cccc(c43)[C@@H]2C1 | – | inactive |
| CCN(CC)CCOC(=O)C1(C2CCCCC2)CCCCC1 | 1.51% | – |
| CCN(CC)CCNC(=O)c1cc(Cl)c(N)cc1OC | -0.842% | – |
| CNCCC(Oc1ccc(C(F)(F)F)cc1)c1ccccc1 (centres undefined) | -2.32% | – |
| CN(C)CCCN1c2ccccc2Sc2ccc(Cl)cc21 | -0.403% | – |

Biological target: Galactokinase (Homo sapiens) (UniProt P51570)
Sequence (P51570 whole entry, looked up): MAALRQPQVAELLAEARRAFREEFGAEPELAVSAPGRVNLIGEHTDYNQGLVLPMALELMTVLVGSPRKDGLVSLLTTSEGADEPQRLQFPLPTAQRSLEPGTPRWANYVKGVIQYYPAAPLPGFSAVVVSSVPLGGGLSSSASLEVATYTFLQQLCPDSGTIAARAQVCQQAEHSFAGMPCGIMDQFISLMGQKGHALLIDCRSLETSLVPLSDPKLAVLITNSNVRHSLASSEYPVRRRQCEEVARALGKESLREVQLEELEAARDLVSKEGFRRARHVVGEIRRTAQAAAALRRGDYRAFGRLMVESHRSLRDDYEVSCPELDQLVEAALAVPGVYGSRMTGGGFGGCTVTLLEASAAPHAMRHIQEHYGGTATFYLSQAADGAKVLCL
Test: qHTS Validation Assay for Inhibitors of Human Galactokinase (GALK) (AID 493189)
Details: purified human GALK enzyme activity, qHTS 7-point titration; series mostly up to 57.5 µM; activity change, negative = inhibition: at the top concentration
Summary of the method: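 GALK (5 nM) with 35 uM ATP and 100 uM galactose in HEPES pH8.0, MgCl2, NaCl, DTT, BSA; 1 h at room temperature. Residual ATP read by Kinase-Glo Plus luminescence after 10 min.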

| Compound | activity change, negative = inhibition |
| --- | --- |
| CSc1ccc2c(c1)N(CCC1CCCCN1C)c1ccccc1S2 (centres undefined) | -0.843% |
| CC(CN(C)C)CN1c2ccccc2CCc2ccccc21 (centres undefined) | 0.334% |
| Cc1cc(N)c2ccccc2[n+]1CCCCCCCCCC[n+]1c(C)cc(N)c2ccccc21 | 3.27% |
| CNCC(O)c1ccc(O)c(O)c1 (centres undefined) | 3.97% |
| CC(C(O)c1ccc(O)cc1)N1CCC(Cc2ccccc2)CC1 (centres undefined) | 0.2% |
| CCN(CC)CCCC(C)Nc1c2ccc(Cl)cc2nc2ccc(OC)cc12 (centres undefined) | 3.61% |
| COC(=O)C1=C(C)NC(C)=C(C(=O)OC)C1c1ccccc1[N+](=O)[O-] | -2.08% |
| CN(C)CCC=C1c2ccccc2CCc2ccccc21 | 3.77% |
| C[C@H]1O[C@@H](n2cc(F)c(=O)[nH]c2=O)[C@H](O)[C@@H]1O | 4.2% |
| CCN(CC)CCOC(=O)C1(C2CCCCC2)CCCCC1 | -1.51% |
| CCN(CC)CCNC(=O)c1cc(Cl)c(N)cc1OC | 0.186% |
| CNCCC(Oc1ccc(C(F)(F)F)cc1)c1ccccc1 (centres undefined) | -0.13% |
| CN(C)CCCN1c2ccccc2Sc2ccc(Cl)cc21 | 3.57% |

Test system: not listed separately
Test: Validation screen for small molecules that induce DNA re-replication in SW480 colon adenocarcinoma cells (AID 504364)
Details: DNA re-replication phenotype (high-content imaging); series mostly up to 46.1 µM; activity (re-replication induction): at the top concentration
Summary of the method: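 Image-based DNA content read-out: Hoechst stain 40 min, total nuclear fluorescence intensity (ex 405 nm, em 500-530 nm) after 48 h compound exposure of 250 SW480 cells/well at 37 C, 5% CO2, versus DMSO vehicle.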

| Compound | activity (re-replication induction) |
| --- | --- |
| CSc1ccc2c(c1)N(CCC1CCCCN1C)c1ccccc1S2 (centres undefined) | -23.1% |
| CC(CN(C)C)CN1c2ccccc2CCc2ccccc21 (centres undefined) | 5.76% |
| Cc1cc(N)c2ccccc2[n+]1CCCCCCCCCC[n+]1c(C)cc(N)c2ccccc21 | -15% |
| CNCC(O)c1ccc(O)c(O)c1 (centres undefined) | -14.6% |
| CC(C(O)c1ccc(O)cc1)N1CCC(Cc2ccccc2)CC1 (centres undefined) | 27% |
| CCN(CC)CCCC(C)Nc1c2ccc(Cl)cc2nc2ccc(OC)cc12 (centres undefined) | 19.8% |
| COC(=O)C1=C(C)NC(C)=C(C(=O)OC)C1c1ccccc1[N+](=O)[O-] | 13.4% |
| CN(C)CCC=C1c2ccccc2CCc2ccccc21 | 14.3% |
| C[C@H]1O[C@@H](n2cc(F)c(=O)[nH]c2=O)[C@H](O)[C@@H]1O | -14.7% |
| CCN(CC)CCOC(=O)C1(C2CCCCC2)CCCCC1 | 21.2% |
| CCN(CC)CCNC(=O)c1cc(Cl)c(N)cc1OC | 0.482% |
| CNCCC(Oc1ccc(C(F)(F)F)cc1)c1ccccc1 (centres undefined) | 6.88% |
